activity, negative = inhibition data for 95 molecules are collected here from PubChem BioAssay AID1477 (National Center for Advancing Translational Sciences (NCATS), 2009).

The campaign covered roughly 230,000 compounds. Fewer than 10 were called active. Not shown: some 3% with an inconclusive outcome. The call rests on the fitted dose curve; in most records, active means well fitted curve in the direction sought with a large enough effect; inconclusive means small, poorly fitted or top-dose-only effect, or effect the other way, or another doubt; inactive means no such curve, though single readings can be large or run the other way. The list is a sample of the results.

The assay deals with Runt-related transcription factor 1 (Homo sapiens) + Core-binding factor subunit beta (Homo sapiens) (UniProt Q01196+Q13951). The assay is described as follows: qHTS Assay for Compounds Blocking the Interaction Between CBF-beta and RUNX1 for the Treatment of Acute Myeloid Leukemia. Further: % of control where 0% means no effect. As to conditions: AlphaScreen CBFb-His/RUNX1-biotin binding, biochemical; series mostly up to 59.8 µM. An excerpt: NIH Chemical Genomics Center [NCGC]
Chain of Runt-related transcription factor 1 (Homo sapiens) + Core-binding factor subunit beta (Homo sapiens) (Q01196 whole entry, looked up): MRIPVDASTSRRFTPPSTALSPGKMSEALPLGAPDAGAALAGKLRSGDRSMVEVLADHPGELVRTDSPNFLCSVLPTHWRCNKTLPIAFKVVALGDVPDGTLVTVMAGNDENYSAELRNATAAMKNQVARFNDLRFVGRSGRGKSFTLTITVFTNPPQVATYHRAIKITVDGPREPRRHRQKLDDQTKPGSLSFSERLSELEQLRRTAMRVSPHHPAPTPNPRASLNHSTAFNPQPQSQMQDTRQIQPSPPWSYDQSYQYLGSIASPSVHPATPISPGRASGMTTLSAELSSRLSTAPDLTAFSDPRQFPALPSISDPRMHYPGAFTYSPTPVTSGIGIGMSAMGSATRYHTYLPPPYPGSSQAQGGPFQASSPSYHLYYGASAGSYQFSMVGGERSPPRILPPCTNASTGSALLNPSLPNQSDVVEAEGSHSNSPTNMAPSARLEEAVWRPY
Chain of Runt-related transcription factor 1 (Homo sapiens) + Core-binding factor subunit beta (Homo sapiens) (Q13951 whole entry, looked up): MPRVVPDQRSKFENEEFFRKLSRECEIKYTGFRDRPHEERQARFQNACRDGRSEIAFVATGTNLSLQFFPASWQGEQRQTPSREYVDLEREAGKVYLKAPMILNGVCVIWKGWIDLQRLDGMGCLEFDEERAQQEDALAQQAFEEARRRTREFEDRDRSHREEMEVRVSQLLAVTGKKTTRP
NIH Molecular Libraries Probe Production centers Network [MLPCN]
Assay Submitter (PI): Paul Liu
Core Binding Factor (CBF) abnormalities are associated with 20-25% of all acute myeloid leukemias (AML), of which 5-10% are further sub classified as acute myelomonocytic leukemia with eosinophilia, also known as M4Eo in the FAB classification scheme. This subtype of leukemia is usually associated with chromosome 16 inversion (p13:q22). Chromosome 16 inversion results in formation of the fusion oncogene CBFB-MYH11, which encodes the fusion protein CBF-beta-SMMHC.
It has been hypothesized that the interference of CBF-beta and RUNX1 binding could have therapeutic implications for patients with CBF mediated leukemias. We developed a CBF-beta and RUNX1 binding assay in AlphaScreenTM format and optimized it for high throughput screening to search for inhibitors. The goal of this project is to screen MLPCN's compound collection (MLSMR) for identifying the inhibitors of the interaction between CBF-beta and RUNX1 proteins as research probes. If these probes work well in the animal models, the ultimate goal of this project is to development a new drug treatment for this disease.
This assay can not be used to assess how apparent inhibitors interfere with protein binding, and whether inhibitors specifically bind to either protein. Disruption of this protein-protein interaction, through any mechanism, is the intended target activity.
NCGC Assay Protocol Summary:
Step, Parameter, Description
(1) Reagent, 3 uL CBFb-His/RUNX1-biotin mix incubated together for 20 minutes at room temperature (30 nM each)
(2) Compound or control, 23 nL compound stock solution
(3) Incubation, 15 minutes at Room temperature
(4) Reagent, 1 uL 50 ng each of beads (Nickel beads and streptavidin beads)
(5) Incubation, 90 minutes at Room temperature
(6) Detection, Excitation=365 nm Emission=440 nm, Envision reader in AlphaScreenTM mode
Keywords: MLSMR, MLPCN, NIH Roadmap, qHTS, NCGC, Core binding factor, CBF, CBF-beta, Acute myeloid leukemia
For orientation: qHTS replaces the single test concentration by a dilution series.
On to `O=C(c1ccccc1)c1cc(-c2ccccn2)c(N2CCOCC2)s1`, for which the activity, negative = inhibition entry is “inactive”.
`CC1CN(c2nc(Nc3ccccc3)nc(N)c2[N+](=O)[O-])CC(C)O1` (stereo not given): the activity, negative = inhibition entry is “inactive”.
The value for `OCCC#Cc1ccc(CN2CCN(Cc3ccsc3)C(CCO)C2)cc1` (stereo not given) was “inactive”; that for `O=C(O)c1ccc(/C=C2/SC(=S)N(c3cccc(C(F)(F)F)c3)C2=O)cc1` was “inactive”; that for `COc1ccc2nc(NC(=O)NC3CCCCC3)sc2c1` was “inactive”.
Under `COc1ccc(Br)cc1C1C2C=CCC(C)C2C(=O)N1Cc1ccccc1` (stereo not given) stands “inactive”; under `COc1cc(C(=O)NCc2nnc(SCC(=O)Nc3nc4ccc(C)cc4s3)o2)cc(OC)c1OC`, “inactive”; under `COCc1cc(=O)[nH]c(-c2ccc(C(F)(F)F)cc2)n1`, “inactive”.
The value for `COc1ccc(N2C(=O)/C(=C\c3ccco3)N=C2SCC(N)=O)cc1Cl` was “inactive”.
`COc1ccc(Cl)cc1NC(=O)NC(C)C(C)(C)C` (stereo not given): the activity, negative = inhibition result is “inactive”.
Under `CC(C)=CCC[C@]1(C)[C@@H](CC=C(C)C)C[C@@]2(CC=C(C)C)C(=O)[C@]1(C(=O)C(C)C)C(=O)C(CC=C(C)C)=C2O` stands “inactive”; under `COc1ccc(/C=C/C(=O)Nc2ccc(C)cc2)cc1S(=O)(=O)N1CCOCC1`, “inactive”.
The value for `Cc1ccc(CNC(=O)C2(C(F)(F)F)C/C(=C\CCO)CCCO2)o1` (stereo not given) was “inactive”; that for `C[C@H]1CCC[C@@]2(C)CCCC[C@]12O` was “inactive”.
Turning to `Oc1ccc(-c2c(-c3ccccc3)nn3c(C(F)(F)F)cc(C(F)(F)F)nc23)cc1`, the activity, negative = inhibition result is “inactive”.
Under `COc1ccc2oc(-c3cccc(NC(=O)CSc4ccc(Cl)cc4)c3)nc2c1` stands “inactive”.
The value for `CC[C@H](C)[C@@H](NC(=O)O[C@@H]1C(=O)c2cc(OC)ccc2O[C@H]1c1cccc(OC)c1)C(=O)OC` was “inactive”; that for `COc1ccc(C2/C=C\CN(C(=O)c3ccc(C)cc3)C(Cc3ccccc3)C(=O)N2Cc2ccc(F)cc2)cc1` (stereo not given) was “inactive”.
Under H-EHIPA-OH stands “inactive”; under `COC(=O)C(CC(C)C)NS(=O)(=O)c1cc(Br)ccc1Br` (stereo not given), “inactive”.
Take `Cc1ccc(C(=O)N/N=C\c2cc(Br)c(Br)o2)cn1`: the activity, negative = inhibition result was “inactive”.
Under `COc1ccc(C2/C=C\CN(CC(C)C)CC(=O)N2Cc2ccc(F)cc2)cc1` (stereo not given) stands “inactive”; under `COc1ccc(C(=O)CSc2nnc(NC(=O)C3CC(=O)N(c4cccc(OC)c4)C3)s2)cc1` (stereo not given), “inactive”; under `COc1ccc(/C=N/NC(=O)Cn2cc(C(F)(F)F)ccc2=O)cc1`, “inactive”.
The value for `COC(=O)c1c(NC(=O)CN(c2ccc(C)c(C)c2)S(C)(=O)=O)sc2c1CCCC2` was “inactive”; that for `COc1ccc(C(CCN2CCOCC2)c2c(OC)cc(OC)c3c2OC(=O)CC3c2ccc(OC)cc2)cc1` (stereo not given) was “inactive”.
The value for `COC(=O)c1nc2n(n1)C(c1ccc([N+](=O)[O-])cc1)C(C(=O)Nc1ccc(Cl)cc1)=C(C)N2` (stereo not given) was “inactive”; that for `O=C(COC(=O)c1ccc(S(=O)(=O)Nc2ccccc2)cc1)NCC1CCCO1` (stereo not given) was “inactive”; that for `C=C1CCN(Cc2ccc(OC)cc2)S(=O)(=O)c2ccccc21` was “inactive”.
Consider `CC(C)C(NS(=O)(=O)c1ccc(-c2ccc(Br)cc2)cc1)C(=O)O` (stereo not given), for which the activity, negative = inhibition result is “inactive”.
The value for `CCCC(O)(CCC)C(=O)NN(C(=O)CCl)c1cccc(C)c1` was “inactive”; that for `COc1ccc(C(=O)Nc2ccc(-n3nncc3C(C)(C)C)cc2)cc1` was “inactive”; that for `C=CCOC(=O)C(=C)C` was “inactive”.
The value for `NCCCCC(N)C(=O)O` (stereo not given) was “inactive”; that for `O=C(Cn1c(COc2ccccc2)nc2ccccc21)Nc1cc(Cl)c(Cl)cc1Cl` was “inactive”; that for `C/C(=N\NC(=O)CNC(=O)C(c1ccccc1)c1ccccc1)c1ccc(C)cc1` was “inactive”.
Under `COc1ccc(C(=O)NC2CCN(C(=S)NCCc3ccccc3)CC2)cc1` stands “inactive”.
For `O=C(Nc1cc(C(F)(F)F)ccc1Cl)c1cc2nc3c(c(C(F)(F)F)n2n1)CCCC3`, the activity, negative = inhibition result is “inactive”.
Under `Cc1cc(OCCCCOc2ccc(C#N)cc2)ccc1[N+](=O)[O-]` stands “inactive”; under `Cc1cc2c(cc1C)N(Cc1ccccc1)C1=NCCCN12`, “inactive”; under `CCCc1cc(=O)[nH]c(SCC(=O)N2CCN(S(=O)(=O)c3ccc(C)cc3C)CC2)n1`, “inactive”.
Under `CCOC(=O)c1nn(-c2cccc(C)c2)cc1C(=O)c1ccccc1` stands “inactive”.
Under `COc1ccc(-c2nc3c(c4c2C[C@H](c2ccccc2)OC4)CN(C(=O)c2ccco2)CC3)c(C)c1` stands 5.84% [at 13.1 µM] (inactive).
Regarding `COc1ccc(-c2ccc(OC(=O)NC3CCS(=O)(=O)C3)cc2)cc1` (stereo not given), the activity, negative = inhibition result was “inactive”.
The value for `COc1ccccc1/C=C/CN1CCC(CO)(Cc2ccccc2)CC1` was “inactive”.
Under `CC(=O)c1c(O)cc2n(c1=O)-c1ccc(Cl)cc1C2(C)C` stands “inactive”; under `C/C(=C\c1ccccc1)C1NC(=O)c2c(sc3c2CCCC3)N1` (stereo not given), “inactive”.
Under `Cc1ccc(-n2cc(CN(C)Cc3nccn3C)c(-c3cccc(C)c3)n2)cc1` stands “inactive”; under `CC(/C=C/c1ccco1)=N/NC(=O)C1COc2ccccc2O1` (stereo not given), “inactive”; under `CCOc1cccc2c1OC1(CCCCC1)N1N=C(c3cccnc3)CC21` (stereo not given), “inactive”.
`OCCNCCOc1ccc(Cl)c(Cl)c1`: the activity, negative = inhibition entry was “inactive”.
The value for `Cc1c(CCO)c(=O)[nH]n1C(=O)c1c(F)cccc1F` was “inactive”; that for `O=C1C[C@@H](c2ccc3ccccc3c2)N1S(=O)(=O)c1ccccc1[N+](=O)[O-]` was “inactive”; that for `CCOC(=O)Cn1c(=O)sc2cccc(Cl)c21` was “inactive”.
Turning to `O=C(CC1C(=O)NCCN1Cc1ccc(-c2ccccc2)cc1)NCC1CCOCC1` (stereo not given), the activity, negative = inhibition entry is “inactive”.
Under `CCO[C@H]1OC(C(=O)Nc2ccccc2)=C[C@@H](C2CC2)[C@@H]1CCCO` stands “inactive”; under `Cc1ccc2nc(-c3cccnc3)c(NC3CCCC3)n2c1`, “inactive”; under `CCCCC/C=C\C/C=C\C/C=C\CCCCCCC(N)=O`, “inactive”.
As for `Cc1ccc(C2=NN(C(=O)COc3ncnc4ccccc34)C(c3ccco3)C2)cc1` (stereo not given), the activity, negative = inhibition entry was “inactive”.
The value for `O=C(Cc1ccc(S(=O)(=O)N2CCCC2)s1)NC1CCCCCC1` was “inactive”; that for `O=C(Nc1ccc(-c2csc(Nc3cccc(C(F)(F)F)c3)n2)cc1)c1cccc(C(F)(F)F)c1` was “inactive”; that for `CC[C@H](C)[C@H](NC(=O)[C@H](Cc1ccc(O)cc1)NC(=O)[C@@H](NC(=O)[C@H](CCCN=C(N)N)NC(=O)[C@@H](N)CC(=O)O)C(C)C)C(=O)N[C@@H](Cc1cnc[nH]1)C(=O)N1CCC[C@H]1C(=O)N[C@@H](Cc1ccccc1)C(=O)O` was “inactive”.
As for `COc1ccc(CCn2c(NN=C3CCCC3)nc3c2c(=O)[nH]c(=O)n3C)cc1`, the activity, negative = inhibition result was “inactive”.
The value for `CN(C)/C=C(/C(=O)c1ccc(F)cc1)S(=O)(=O)c1ccc(F)cc1` was “inactive”; that for `COc1ccc(C2c3[nH]c4ccccc4c3CCN2CCCn2cccn2)cc1C` (stereo not given) was “inactive”.
Under `S=c1nc(C23CC4CC(CC(C4)C2)C3)nc2sccn12` stands “inactive”.
With `Cc1ccc(-c2ccc(/C=C(\C#N)C(N)=S)o2)c([N+](=O)[O-])c1`, the activity, negative = inhibition result is “inactive”.
`Cc1cccc(N2CCN(C(=O)c3cccc(S(=O)(=O)N4CCc5ccccc5C4)c3)CC2C)c1` (stereo not given): the activity, negative = inhibition result was “inactive”.
For the molecule `CCO[C@@H]1OC(C(=O)NC2CC2)=C[C@H](C)[C@H]1CCCO`, the activity, negative = inhibition entry is “inactive”.
The value for `CCC1(CC)C(=O)C2=C3C1[C@H](C(=O)OC)C=C(C(=O)OC)C[C@H]3[C@H]1C(=O)N(Cc3ccccc3)C(=O)[C@H]1[C@H]2C` (stereo not given in full) was “inactive”; that for `CC(=O)OCC(NC(=O)C(Cc1ccccc1)NC(=O)OC(C)(C)C)C1OC(n2ccc(=O)[nH]c2=O)C(OC(C)=O)C1OC(C)=O` (stereo not given) was “inactive”.
With `COc1cc(S(=O)(=O)N2CCOCC2)ccc1NC(=O)COc1ccc(N(C)S(=O)(=O)c2ccc(C)cc2)cc1`, the activity, negative = inhibition entry was “inactive”.
The value for `CNC(=O)/C(C#N)=C/c1c(F)cccc1Cl` was “inactive”.
In the case of `CCCCNC(=O)CSc1nc2ccc(NC(=O)CSc3nnc(N)s3)cc2s1`, the activity, negative = inhibition entry was “inactive”.
The value for `CN(CC(=O)Nc1ccc(F)cc1)CC(=O)Nc1ccc(Cl)c(S(=O)(=O)N2CCOCC2)c1` was “inactive”; that for `NC(=O)c1ccc(NC(=O)COC(=O)c2c3c(nc4ccccc24)/C(=C\c2ccc4c(c2)OCO4)CCC3)cc1` was “inactive”.
Under `COc1cc(OC)c2c(C)cc(=O)oc2c1C(CCN1CCCCC1)c1ccc(N(C)C)cc1` (stereo not given) stands “inactive”.
For `Cc1cc(C(=O)NCCc2ccc(Cl)cc2)n(-c2ccccc2)n1`, the activity, negative = inhibition entry is “inactive”.
Consider `Cc1ccc(CNC(=O)C2(C(F)(F)F)C/C(=C\Cc3ccccc3)CCCO2)o1` (stereo not given), for which the activity, negative = inhibition result was “inactive”.
Under `CCCN1CCC(=O)N(C(CSc2ccc(C)cc2)Cc2ccccc2)CC1` (stereo not given) stands “inactive”; under `Cn1ncc(N2CCN(S(=O)(=O)c3ccc(Br)cc3)CC2)c(Cl)c1=O`, “inactive”.
The value for `CC1(C)OC(C(O)(c2ccccc2)c2ccccc2)C(C(O)(c2ccccc2)c2ccccc2)O1` (stereo not given) was 6.37% [at 13.1 µM] (inactive).
Under `CCc1c(C)nc2c(-c3ccccc3)c(C)nn2c1Nc1ccc(NC(C)=O)cc1` stands “inactive”; under `Cn1ncc2c(NNC(=O)Cc3cccc4ccccc34)ncnc21`, “inactive”; under `O=c1ccn([C@@H]2O[C@H](COP(=O)(O)OP(=O)(O)OP(=O)(O)O)[C@@H](O)[C@H]2O)c(=O)[nH]1`, “inactive”.
For `CCC/C(C)=N\Nc1nc2c(c(=O)n(C)c(=O)n2C)n1C`, the activity, negative = inhibition entry was “inactive”.
The value for `O=C1CN(Cc2ccccc2)S(=O)(=O)c2ccccc21` was “inactive”; that for `CCc1nnc(NC(=O)[C@@H](NC(=O)c2cccc(C)c2)C(C)C)s1` was “inactive”.
Turning to `O=[N+]([O-])c1ccccc1S(=O)(=O)Nc1cccc2cccnc12`, the activity, negative = inhibition entry was “inactive”.
The value for `N#Cc1c(C(F)(F)F)cc(-c2cccs2)nc1N1CCCCC1` was “inactive”; that for `COc1ccc2nc(NC(=O)[C@@H]3CCCN3C(=O)c3cccs3)sc2c1` was “inactive”.
The value for `Cc1ccc(OCCCCN2CCCCC2)c(Br)c1` was “inactive”.
In the case of `C[C@H]1Cc2c(-c3ccccc3)nc3c(c2CO1)CN(C(=O)C1CC1)CC3`, the activity, negative = inhibition was -2.96% [at 13.1 µM] (inactive).
As to `COc1ccc(-c2nc3c(c4c2C[C@H](c2ccccc2)OC4)CN(S(=O)(=O)c2c(C)noc2C)CC3)c(C)c1`, the activity, negative = inhibition was 2.29% [at 13.1 µM] (inactive).
Under `CCOC(=O)C1=C(CSc2nnnn2C)N(C)C(=O)NC1c1ccccc1` (stereo not given) stands “inactive”.
